Results filed as inconclusive are left out. Unmarked numbers belong to inactive results. Active and inactive are the calls of the source. Calls come from the whole dose curve; as a rule, active = well fitted inhibition curve with a large enough effect; inconclusive = small, poorly fitted or top-dose-only effect; inactive = no such curve, though single readings can be large or run the other way.
assay: Confirmation assay for measurement of the activity of small molecule inhibitors on Zika virus induced Caspase-3 activity in human astrocytes; settings: ZIKV-induced caspase-3/7 luminescence, 6 h; series mostly up to 46.1 µM; activity, negative = inhibition: at the top concentration
From the text: National Center for Advancing Translational Sciences [NCATS] Johns Hopkins University School of Medicine Florida State University Assay Overview: Increase in the Caspase-3 activity indicates an activation of apoptosis cell death pathway caused by Zika virus infection in certain types of neuronal cells including human neural progenitor cells (hNPCs), astrocytes, and astrocytoma cell line (SNB-19). This cell-based caspase-3 activity assay measures the increased caspase-3 activity in the human astrocytes after a 6-hour Zika virus infection with a luminescence readout. A decrease in the luminescence signal in this assay by small molecule treatment indicates an inhibitory effect of that small molecule on the Zika virus induced caspase-3 activity that may correlate with its effect on reduction of Zika virus caused cell death.
Assay Protocol Summary: The medium for astrocytes contains AM basal medium (ScienCell, Cat.# 1801), AGS (ScienCell, Cat.# 1801), 10% FBS, and 1% Pen/Strep. A Caspase-Glo 3/7 assay kit (catalog number G8092; Promega, Madison, WI) was used to detect caspase-3 activity induced by Zika virus infection in human cells. The reagent mixture was reconstituted as described in the protocol from the manufacturer. Polystyrene tissue culture treated and PDL coated white plates were obtained from Greiner Bio-One (Monroe, NC). Cells were seeded in 384- or 1536-well assay plates and cultured at 37 C with 5% CO2 for 16 to 20 hours. The typical cell seeding density in the 1536-well plate assay is 350 cells/well in 3 ul medium for astrocytes in tissue culture treated plates. Compounds were added to cells and incubated for one hour before addition of ZIKV solution to cells (2 FFU/cell). After incubation at 37 C with 5% CO2 for 6 hours, the reagent mixture of Caspase-Glo 3/7 assay kit was added to each well, followed by incubation at room temperature for 30 minutes. The luminescence intensity of the assay plates was measured using a ViewLux plate reader (PerkinElmer). Data were normalized by using the cell-containing wells without ZIKV as a negative control (0% induction of caspase 3/7 activity) and wells containing ZIKV infected cells (Caspase-3 activity induced) as a positive control (100% induction of caspase 3 activity). The percentage inhibitions of the increased Caspase-3 activity by small molecule inhibitors were then calculated.

SMILES | Potency | activity, negative = inhibition
CN1CC(=O)N/C1=N/C(=O)Nc1cccc(Cl)c1 | 10.9 µM (active) | 
Nc1ccc(O)c(C(=O)O)c1 |  | -0.275%
Cc1ccc2c(n1)Oc1ccc(C(C)C(=O)OCC(=O)N(C)C)cc1C2 (stereo not given) | 19.5 µM (active) | 
O=C(Oc1ccccc1)c1cccc(C(=O)Oc2ccccc2)c1 | 6.31 µM (active) | 
CC(O)=C(C#N)C(=O)Nc1ccc(C(F)(F)F)cc1 | 1.09 µM (active) | 
CC(=NNC(=S)N1CCC1)c1ccccn1 |  | 48.5%
C[C@@H]1CCN(C(=O)CC#N)C[C@H]1N(C)c1ncnc2[nH]ccc12 |  | -16.5%
O=C(Nc1cc2cc[nH]c2cn1)c1ccccc1 | 4.35 µM (active) | 
COc1ccc(CC2=NN3C([C@@H](CCc4ccccc4)[C@@H](C)O)=NC(C)C3C(=O)N2)cc1OC (stereo not given in full) |  | -7.76%
CC(=C(CCOC(=O)C(C)C)SSC(CCOC(=O)C(C)C)=C(C)N(C=O)Cc1cnc(C)nc1N)N(C=O)Cc1cnc(C)nc1N |  | -20.1%
COc1ccc(-c2cc(=O)c3c(O)cc(O)cc3o2)cc1O | 13.8 µM (active) | 
O=c1cc(-c2ccccc2)oc2cc(O)c(O)c(O)c12 |  | -14%
CCN(CC)c1ccc(C(=C2C=CC(=[N+](CC)CC)C=C2)c2cc(S(=O)(=O)O)ccc2S(=O)(=O)[O-])cc1 | 7.74 µM (active) | 
NC(=O)c1cccc2[nH]c(-c3ccc([C@H]4CCCN4)cc3F)nc12 | 13.8 µM (active) | 
O=C1C(Cl)=C(NCCN2CCOCC2)C(=O)c2ncccc21 | 6.15 µM (active) | 
Cc1ccc(O)c(N=Nc2ccccc2)n1 | 1.73 µM (active) | 
Clc1ccccc1-c1nc(-c2ccncc2)no1 | 6.15 µM (active) | 
COc1ccc(C=CC(=O)Nc2ccccc2C(=O)O)cc1OC | 17.3 µM (active) | 
Cc1cccc(/C=C/c2ccccc2)n1 | 10.9 µM (active) | 
O=C(O)[C@@H](c1ccc(OCc2ccc3ccccc3n2)cc1)C1CCCC1 | 8.69 µM (active) | 

SMILES | Potency | activity, negative = inhibition
Cc1c(N)c(=O)n(-c2ccccc2)n1C |  | 7.53%
O=C(Nc1ccc(C(=O)O)c(O)c1)c1ccccc1 | 4.89 µM (active) | 
O=C(Nc1ccc(OC(F)(F)F)cc1)c1sccc1NCc1ccnc2ccccc12 | 7.74 µM (active) | 
CN1CC(=O)N2C(Cc3c([nH]c4ccccc34)[C@H]2c2ccc3c(c2)OCO3)C1=O (stereo not given in full) |  | 9.65%
CCCCCCCCCCCC(=O)[O][Sn]([CH2]CCC)([CH2]CCC)[O]C(=O)CCCCCCCCCCC |  | -15%
Nc1ccc(N=Nc2ccccc2)c(N)n1 | 15.5 µM (active) | 
CN(C)c1cc(NC(=O)CNC(C)(C)C)c(O)c2c1C[C@@H]1C[C@H]3[C@H](N(C)C)C(=O)C(C(N)=O)=C(O)[C@@]3(O)C(=O)C1=C2O |  | -3.13%
CC(=O)Oc1ccccc1C(=O)Nc1ncc([N+](=O)[O-])s1 | 1.58 µM (active) | 
CCCCCCCC/C=C/C(=O)O |  | -26.5%
Nc1ccc2c(c1)CN1C(=O)c3ccccc3C1=N2 | 2.13 µM (active) | 
Nc1cc(C(F)(F)F)ccc1S |  | -8.2%
Cc1c(C(=O)O)c(O)cc2c1C(=O)c1c(O)c([C@@H]3O[C@H](CO)[C@@H](O)[C@H](O)[C@H]3O)c(O)c(O)c1C2=O |  | -21.7%
CO[C@H]1C(=O)[C@]2(C)[C@@H](OC)C[C@H]3OC[C@@]3(OC(C)=O)[C@H]2[C@H](OC(=O)c2ccccc2)[C@]2(O)C[C@H](OC(=O)[C@H](O)[C@@H](NC(=O)OC(C)(C)C)c3ccccc3)C(C)=C1C2(C)C |  | -4.54%
O=C(O)c1cccc(-c2noc(-c3ccccc3F)n2)c1 | 3.88 µM (active) | 
CCN1/C(=C/C=C/c2sc3ccccc3[n+]2CC)Sc2ccccc21 |  | 11.1% [at 23.8 µM]
CN(C)c1ccc(/C=C2\C(=O)Nc3ccccc32)cc1 | 8.69 µM (active) | 
Cc1oncc1C(=O)Nc1ccc(C(F)(F)F)cc1 | 3.88 µM (active) | 
CC[C@@]1(O)C[C@H](O[C@H]2C[C@H](N(C)C)[C@H](O[C@H]3C[C@H](O)[C@H](O[C@H]4CCC(=O)[C@H](C)O4)[C@H](C)O3)[C@H](C)O2)c2c(cc3c(c2O)C(=O)c2c(O)cccc2C3=O)[C@@H]1C(=O)OC |  | 10.1%
C[C@H](NC(=O)C(=O)Nc1ccccc1C(C)(C)C)C(=O)N[C@@H](CC(=O)O)C(=O)COc1c(F)c(F)cc(F)c1F | 0.245 µM (active) | 
COc1ccc(NC(=O)/C=C/c2ccc(Cl)cc2)cc1 | 3.88 µM (active) | 

Source: PubChem BioAssay AID1224858 (National Center for Advancing Translational Sciences (NCATS), 2016)
